From PubChem BioAssay

What follows are compounds tested on Chordin-like protein 2 (CHRDL2) (assay: CHRDL2 small-molecule binders, primary screen, biochemical, small-molecule microarray, 635 nm fluorescence (AID 1126;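 note: printed compound slides probed with Chrdl2 protein at 4 µg/mL for 1 h at 4 C; score merges 667 nm emission intensity with signal to noise over three replicate slides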)). Settings: small-molecule microarray binding, fluorescence 635 nm; higher = more signal.

| Compound | composite z-score |
| --- | --- |
| COc1ccc(CCN2C(=O)[C@@]3(c4ccc([N+](=O)[O-])cc4)CC(=O)N(CC45CC6CC(CC(C6)C4)C5)[C@@H]3c3ccc(CO)cc32)cc1 | 0.569 |
| C=CCN1C(=O)[C@@]2(Cc3ccccc3)N=C(c3ccc(OCCCO)cc3)O[C@H]2c2ccccc21 | 1.23 |
| CN1CCC(CCCO)=CC1C1CC1 (stereo unspecified) | 0.39 |
| CC(C)N1CC=CC23O[C@@H]4/C=C\CCCOC(=O)C4[C@H]2C(=O)N(CCCCCO)[C@@H]3C1=O (stereo partly specified) | -1.9 |
| COCCOC(=O)N1C(=O)[C@@]2(c3cc(C#CCC(C(=O)OC)C(=O)OC)ccc31)[C@H](C(=O)N1CCN(c3ncccn3)CC1)[C@H]1C(=O)O[C@H](c3ccccc3)[C@H](c3ccccc3)N1[C@@H]2c1ccc(O)cc1 | -0.358 |
| CCC(=O)[C@]12O[C@@]3([C@@H]4C(=O)OCC[C@@H]41)N(Cc1ccccc1)C(C)=C(C(=O)OC)[C@@H](c1ccccc1)N3C2=O | -0.334 |
| COC(=O)[C@@]1(Cc2ccc(OC)cc2)[C@H]2c3cc(C(=O)N(C)C)n(Cc4ccc(C)c(F)c4F)c3C[C@H]2CN1C(=O)c1ccccc1 | -1.22 |
| COc1cc(CO)cc(I)c1O[C@H]1C=C(C(=O)NCCO)C[C@@H](NCCc2c[nH]c3ccccc23)[C@@H]1O | 0.685 |
| Cc1ccc(N2C(=O)c3ccccc3[C@](C)(C(=O)O)[C@@H]2c2ccc(CO)cc2)nc1 | -1.77 |
| COC(=O)[C@@]1(Cc2ccccc2)[C@H]2c3cc(C(=O)N4CCCC4)n(CCN4CNCC4=O)c3C[C@H]2CN1C(=O)c1ccccc1 | -0.634 |
| CO[C@@H]1COC(=O)[C@H](C)NC(=O)CC=C[C@@H](C)[C@H](OC)COC(=O)[C@H](C)NC(=O)CC=C[C@H]1C | 1.16 |
| C=C(COC)/C(=C/C[C@@H](OC(C)=O)c1cccc(OCCO)c1)c1cc(C(=O)OC)ccc1OC | -0.458 |
| CCOC(=O)C[C@H]1[C@H](OC(=O)c2ccccc2-c2ccccc2)[C@@H](NC(=O)c2ccc(-c3ccccc3)cc2)c2cc(OCCCO)ccc2N1C(=O)Cc1ccc(OC)cc1 | 0.335 |
| [N-]=[N+]=NCc1ccccc1C[C@]1(C(=O)N2CCCCC2)N=C(c2ccc(OCCCO)cc2)O[C@H]1c1ccccc1CN=[N+]=[N-] | -0.914 |
| CO[C@H]1COC(=O)[C@@H](OCc2ccccc2)C=C[C@H](C)[C@@H](OC)COC(=O)[C@H](OCc2ccccc2)C=C[C@@H]1C | -0.51 |
| COCCOC(=O)N1C(=O)[C@@]2(c3cc(C#CCNC(N)=O)ccc31)[C@H](c1ccc(OCCO)cc1)N1[C@H](c3ccccc3)[C@H](c3ccccc3)OC(=O)[C@H]1[C@@H]2C(=O)Nc1nc2ccccc2s1 | 0.903 |
| CCOC(=O)C1=CC[C@@H](c2ccc(-c3ccc(OCc4ccccc4)cc3)c(OC)c2)N(S(=O)(=O)c2ccc(C)cc2)[C@H]1c1ccccc1 | 0.0693 |
| Cc1ccc(S[C@]2(C(=O)O)CC(=O)N(Cc3ccccc3)[C@@H]2c2ccc(CO)cc2)cc1 | -0.852 |

| Compound | composite z-score |
| --- | --- |
| Cc1ccc(S[C@]2(C(=O)NC(C)C)CC(=O)N(Cc3cc(C(F)(F)F)cc(C(F)(F)F)c3)[C@@H]2c2ccc(CO)cc2I)cc1 | -1.21 |
| CO[C@@H]1COC(=O)[C@H](COCc2ccccc2)NC(=O)CC=C[C@@H](C)[C@H](OC)COC(=O)[C@H](COCc2ccccc2)NC(=O)CC=C[C@H]1C | 1.1 |
| CCC1=C2CN(Cc3ccccc3Br)[C@@H]([C@@H](O)Cc3ccccc3)C2C=CCC1 (stereo partly specified) | 0.611 |
| COCCOC(=O)N1C(=O)[C@@]2(c3cc(C#CCC(C(=O)OC)C(=O)OC)ccc31)[C@H](c1ccccc1OCCO)N1[C@H](c3ccccc3)[C@H](c3ccccc3)OC(=O)[C@H]1[C@@H]2C(=O)N1CCCCCCC1 | 1.27 |
| CO[C@@H]1COC(=O)[C@@H]2CCCN2C(=O)CC=C[C@@H](C)[C@H](OC)COC(=O)[C@@H]2CCCN2C(=O)CC=C[C@H]1C | 1.36 |
| C=C(COC)/C(=C/C[C@H](OC(C)=O)c1ccc(OCCO)cc1)c1cnc2ccccc2c1 | 1.24 |
| CC(=O)Nc1ccc([C@H]2[C@H](C)CC[C@H]3C(=O)N4[C@@H](CC[C@@H](C)[C@@H]4c4ccc(NC(C)=O)cc4)C(=O)N32)cc1 | 0.378 |
| CN(C)CCCC[C@@H]1NC(=O)[C@@H]2C[C@H](C(=O)O)[C@H](c3ccc(O)cc3)N2C1=O | 0.917 |
| C[C@@H]1CC[C@H]2C(=O)N3[C@@H](CC[C@@H](C)[C@@H]3c3cccc(N4CCOCC4)c3)C(=O)N2[C@H]1c1cccc(Br)c1 | 0.932 |
| CCCN1C(=O)[C@@]2(CCS(=O)(=O)c3ccccc3)N=C(c3ccc(OCCCO)cc3)O[C@H]2c2ccccc21 | 0.637 |
| O=C(O)[C@@H]1Cc2c([nH]c3ccccc23)[C@@H](c2ccccc2)N1 | 0.379 |
| C[C@@H]1CC[C@H]2C(=O)N3CCC[C@H]3C(=O)N2[C@H]1c1ccc(Br)cc1 | 0.536 |
| CCC#CCN(Cc1ccccc1Br)[C@H](/C=C/c1ccccc1)[C@@H](O)Cc1ccccc1 | -1.16 |
| [N-]=[N+]=NCc1ccccc1C[C@]1(C(N)=O)N=C(c2ccc(OCCCO)cc2)O[C@H]1c1ccccc1CN=[N+]=[N-] | -1.12 |
| C=CCC(OC(C)=O)[C@@H]1[C@@H](N(Cc2ccc(-c3ccccc3)cc2)C(=O)c2ccc(-c3ccccc3)cc2)c2cc(OCCCO)ccc2N1C(=O)Cc1ccc(OC)cc1 (stereo partly specified) | -0.0682 |
| O=C1C[C@@](C(=O)NC2CC2)(c2ccc([N+](=O)[O-])cc2)[C@@H](c2ccc(CO)cc2I)N1CC12CC3CC(CC(C3)C1)C2 | 0.224 |
| Cc1ccc(N2C(=O)c3ccccc3[C@@H](C(=O)NCC(F)(F)F)[C@@H]2c2ccc(CO)cc2)nc1 | -2.4 |
| C=CC[C@]1(C(=O)O)N=C(c2ccc(OCCCO)cc2)O[C@H]1c1ccccc1 | -0.916 |
